From PubChem
Most compounds without a hit are left out; they make up all but 2% or so of the library.
NPR2 activator: human GC-B receptor activators, primary screen, HEK293 GC-B cells, cGMP TR-FRET, EC30 CNP; actives 0.11% (n = 370,000); 0% at EC30 CNP, 100% saturating CNP; activation, % at 10 µM; Atrial natriuretic peptide receptor 2 (Homo sapiens), P20594; AID 1920062, 2024;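 active means activation at 10 µM reaching about 35% in either raw or pattern-adjusted values, limit read from the data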
ADAM10 inh: human ADAM10 inhibitors, primary screen, biochemical, QFRET, HTS | recombinant ADAM10, EDANS/DABCYL FRET peptide cleavage, 3 h | AID 720582, 2013 | inhibition, % at 7 µM | Disintegrin and metalloproteinase domain-containing protein 10 (Homo sapiens), O14672 | actives 0.62% (n = 370,000);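 active means inhibition above a per-campaign cutoff equal to the mean of compounds falling between control-based bounds plus 3 SD, cut at about 20% in these data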;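 further: 0% = DMSO wells while the 100% control is not disclosed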
FAS TE block: FAS thioesterase domain inhibitors, primary screen, biochemical, fluorescence intensity, uHTS | Fatty acid synthase (Homo sapiens), P49327 | recombinant FAS-TE, OMFH fluorogenic substrate, fluorescence endpoint | inhibition, % at 15 µM | actives 0.67% (n = 360,000);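 active means compounds whose normalised, plate-corrected inhibition of enzyme fluorescence in the single-dose primary screen is 50% or more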;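 further: 0% = DMSO with enzyme and 100% = substrate without enzyme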
GC-A act: GC-A stimulated cGMP production enhancers – HEK293 GC-A cells, cGMP TR-FRET, EC30 ANP, primary screen; activation, % at 10 µM; actives 0.14% (n = 370,000); 0% at EC30 ANP, 100% saturating ANP; AID 1671463, 2021; Atrial natriuretic peptide receptor 1 (Homo sapiens), P16066; in the data active means activation above about 40%
ADAM17 inh: ADAM17 inhibitors, primary screen, biochemical, QFRET | recombinant ADAM17, EDANS/DABCYL FRET peptide cleavage | inhibition, % at 6.95 µM | actives 0.83% (n = 370,000);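 active means inhibition above the mean of compounds lying between control limits plus 3 SD, set per campaign, cut at about 8.5% in these data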;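 further: 0% = DMSO-only wells as the low control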
ADAM10 counter: ADAM10 inhibitors, counter-screen for ADAM17 exosite inhibitor project, biochemical, FRET, human ADAM10 | shares compounds with ADAM17 inh | recombinant ADAM10, EDANS/DABCYL FRET peptide cleavage, 3 h | inhibition, % at 6.95 µM | actives 47% (n = 2,900) | AID 743256, 2014;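 active means mean inhibition over the triplicate runs exceeds the activity threshold set in the earlier primary screen, cut at about 20% in these data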;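 further: 0% = DMSO wells and 100% = marimastat wells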
ADAM17 confirm: ADAM17 inhibitors, hit retest, confirmation, biochemical, QFRET peptide cleavage. shares compounds with ADAM17 inh. inhibition, % at 6.95 µM. recombinant ADAM17, EDANS/DABCYL QFRET peptide cleavage. actives 65% (n = 2,900). AID 743257, 2014;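 active means mean inhibition across replicates above the hit cutoff set in the primary screen, cut at about 8.5% in these data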;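 further: 0% = DMSO wells and 100% = marimastat wells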
Numbers without * were called inactive; . = no result given.

SMILES	NPR2 activator	ADAM10 inh	FAS TE block	GC-A act	ADAM17 inh	ADAM10 counter	ADAM17 confirm
CCCNC(=O)c1cc2c(c(-c3cccc(-c4ccc(F)cc4)c3)n1)[C@H](CCO)N(S(=O)C(C)(C)C)C2 (some centres undefined)	17	13	11	10	10*	14	10*
OCc1ccnc2c(O)cccc12	4	4	-8	-2	8.9*	14	4
S=C(Nc1ccccc1)OCCN1CCCC12CCC(c1ccccc1)CC2 (centres undefined)	-3	2	.	-2	-1	.	.
COC(=O)[C@]12C[C@H](CC(=O)NCCCN3CCCC3=O)C(=O)N(Cc3cccc4ccccc34)C1=C[C@H](COCc1ccccc1)O[C@@H]2C	3	0	.	1	-1	.	.
C[C@@H]1NC(=O)[C@H]2C[C@@]3(c4ccccc4)c4ccccc4N[C@H]3N2C1=O	3	-1	.	-1	-2	.	.
COc1cc(/C=N/NC(=O)c2cc(-c3ccccc3OC(C)C)nc3ccccc23)ccc1O	18	17	14	9	11*	17	15*
O=C(CCc1ccccc1)N[C@H]1[C@@H](OC(=O)c2ccco2)CCC[C@@]12C(=O)N(Cc1ccccc1)c1ccccc12	-1	6	.	-2	1	.	.
COc1cccc(C(Nc2ccccn2)c2oc(CO)cc(=O)c2O)c1 (centres undefined)	.	1	-7	.	13*	27*	29*
CCN(c1ccccc1)S(=O)(=O)c1c[nH]c2ccc([N+](=O)[O-])cc12	-5	6	-91	-7	9.3*	32*	16*
COC(=O)[C@@]1(Cc2ccc(F)cc2)[C@H]2c3cc(C(=O)N(C)C)n(Cc4ccccc4)c3C[C@H]2CN1C(=O)c1ccccc1	2	5	.	-1	9.4*	-7	0
CC(=O)N(C)c1ccc(N=Nc2c(C)[nH]n(C(N)=S)c2=O)cc1	-5	10	-7	1	2	.	.
O=C(Nc1cccc(-c2ccc(N3CCCCC3)nn2)c1)C(F)(F)F	6	1	7	-2	-2	.	.
Cc1n[nH]c(C)c1S(=O)(=O)NCCc1ccccc1F	-1	-3	.	6	-3	.	.
CCCCSc1nsc(NC(C)=O)n1	-3	6	-5	0	1	.	.
COc1ccc(-n2c(SCC(=O)Nc3cccc4ccccc34)nnc2-c2ccco2)cc1	-4	11	.	-8	4	.	.
CCc1nc2c(OCCC3CCCCC3)cccn2c1N(C)C(=O)c1cccs1	1	17	16	-1	9.4*	21*	12*
Cc1ccc(-c2nc(SCC(=O)Nc3cc(S(=O)(=O)N4CCCCC4)ccc3Cl)n[nH]2)cc1	0	19	-55	-7	14*	32*	14*
N#Cc1cccc(CNCC(=O)N2CCC3(CC2)OCCO3)c1	-5	1	.	-2	-2	.	.
Cc1cc(F)ccc1C(=O)N1CCC(Oc2cccnc2)CC1	5	-2	.	2	1	.	.
O=C(Oc1ccccc1-c1nnco1)c1ccc(Cl)cc1	-5	7	9	0	9.7*	4	6
CCOc1ccc(NC(=O)CC2SC(=O)N(c3ccccc3)C2=O)cc1 (centres undefined)	3	15	-8	13	9.6*	14	41*
CCOC(=O)[C@]12CCCCC/C=C\1N(CCc1ccc(Cl)cc1)C(=O)[C@H]2CC(=O)NCc1ccc(C)o1	0	5	.	-5	9.4*	5	3
N#Cc1ccc(Oc2ccc(-c3cnc4ccccc4n3)cc2)cc1C#N	-3	-11	42	-1	-1	.	.
COc1ccc(OC)c(NC(=O)c2cc(-c3ccc(F)cc3OC(C)C)n[nH]2)c1	-3	17	31	3	8.8*	11	9.3*
Cc1cccc(OCCCN2CCC(C(O)(c3ccccc3)c3ccccc3)CC2)c1	-9	-10	.	-14	-4	.	.
SMILES	NPR2 activator	ADAM10 inh	FAS TE block	GC-A act	ADAM17 inh	ADAM10 counter	ADAM17 confirm
Cc1ccc(NC(=O)CNC(=O)CC23CC4CC(CC(C4)C2)C3)c(O)c1	-5	1	3	3	16*	4	6
Cc1ccc(Cn2nnc3c2-c2cc(F)ccc2S(=O)(=O)N(C(C)(C)C)C3)cc1	0	18	.	0	9.5*	23*	11*
CC(C)CNS(=O)(=O)c1ccc(CCC(=O)Nc2cc(Cl)ccc2Oc2ccccc2)cc1	1	19	33	1	9.7*	39*	21*
CCCN(CC(=O)Nc1ccccc1OC)C(=O)c1ccc2[nH]c3c(c2c1)CC(C)CC3 (centres undefined)	2	8	17	-4	13*	29*	16*
C=C1CC2(CC(c3ccccc3)OC(c3ccccc3)C2)OC1=O (centres undefined)	-14	15	-3	-23	9.6*	-8	-1
CN(Cc1ccccc1)C(=O)c1ccc(NC(=O)Cc2ccc(NC(=O)C3CCCN(C(=O)C4CCCCC4)C3)cc2)cc1 (centres undefined)	-1	15	3	0	10*	14	5
CCOC(=O)C1(Cc2ccccc2)CCN(Cc2cccc(C#N)c2)CC1	2	-3	.	-1	-1	.	.
CCc1ccc(N2CC(C)Cn3c2nc2c3c(=O)n(CCN3CCOCC3)c(=O)n2C)cc1 (centres undefined)	-8	-1	-7	-1	9.1*	-5	1
COc1nc(Nc2ccc(O)cc2)nc(OC(C(F)(F)F)C(F)(F)F)n1	3	7	5	15	2	.	.
CC(=O)OCC(=O)NCC1CCN(C(=O)C(=O)c2cc3ccccc3o2)CC1	1	2	.	1	-2	.	.
Cc1noc(C)c1NC(=O)Nc1ccc2c(c1)C(=O)N([C@@H](C)CO)C[C@@H](C)[C@H](CN(C)C(=O)Nc1cccc3ccccc13)OCCCC[C@H](C)O2	4	-40	-4	2	-5	.	.
C[C@H](CO)N1C[C@H](C)[C@@H](CN(C)C(=O)Nc2ccc3c(c2)OCO3)Oc2ccc(NC(=O)Nc3ccc(C(F)(F)F)cc3)cc2C1=O	6	19	13	1	11*	21*	15*
